# Columns and labels:
# ETS1 [1] = biological target: T1, ETS1 (UniProt P14921); experiment: ETS1 binding intensity (PBM fluorescence), ETS1 alone (arbitrary fluorescence units); higher = stronger binding; conditions: ETS1 concentration 1 nM; RUNX1 concentration 0 nM
# T1 sequence: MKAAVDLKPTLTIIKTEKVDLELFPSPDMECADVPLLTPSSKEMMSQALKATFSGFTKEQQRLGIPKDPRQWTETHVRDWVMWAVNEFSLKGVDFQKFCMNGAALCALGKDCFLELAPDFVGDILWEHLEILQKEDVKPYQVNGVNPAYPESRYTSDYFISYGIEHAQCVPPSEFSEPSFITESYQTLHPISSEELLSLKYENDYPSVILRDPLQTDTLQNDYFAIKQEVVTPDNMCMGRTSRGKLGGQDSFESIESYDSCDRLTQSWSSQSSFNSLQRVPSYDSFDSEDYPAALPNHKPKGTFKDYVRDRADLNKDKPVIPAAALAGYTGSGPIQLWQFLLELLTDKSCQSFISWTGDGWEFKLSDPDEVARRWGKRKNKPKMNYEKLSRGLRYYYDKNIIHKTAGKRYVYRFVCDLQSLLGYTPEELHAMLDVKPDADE
# RUNX1 [2] = biological target: RUNX1 (UniProt Q01196); experiment: RUNX1 binding intensity (PBM fluorescence), RUNX1 alone (arbitrary fluorescence units); higher = stronger binding; conditions: RUNX1 concentration 2 nM; ETS1 concentration 0 nM
# Procedure: (§1)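 Cooperative gcPBM on 36-bp genomic probes with neighbouring ETS1 and RUNX1 sites. Recombinant human RUNX1 (2 nM) was incubated alone or with ETS1 (25 nM) and detected with anti-RUNX1 antibody plus Alexa488 secondary. Values are medians over 4 replicate spots; the RUNX1+ETS1 data were normalised to the RUNX1-only data. The probes sit in constant array flanks that are not printed.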
# ETS1 [3] = biological target: T1, ETS1; experiment: ETS1 binding intensity (PBM fluorescence) in presence of RUNX1, normalised to ETS1-only experiment (arbitrary fluorescence units); higher = stronger binding; conditions: ETS1 concentration 1 nM; RUNX1 concentration 25 nM
# RUNX1 [4] = biological target: RUNX1 (UniProt Q01196); experiment: RUNX1 binding intensity (PBM fluorescence) in presence of ETS1, normalised to RUNX1-only experiment (arbitrary fluorescence units); higher = stronger binding; conditions: RUNX1 concentration 2 nM; ETS1 concentration 25 nM
# Procedure: as §1
# 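Throughout, for RUNX1 binding intensity (PBM fluorescence) in presence of ETS1, normalised to RUNX1-only experiment: Full-length recombinant human ETS1 or RUNX1 bound to double-stranded 36-bp genomic probes on microarrays, detected by protein-specific primary antibody and Alexa488 secondary, spot fluorescence as median of four replicate spots.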
# 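Throughout, for RUNX1 binding intensity (PBM fluorescence), RUNX1 alone: Full-length recombinant human RUNX1 bound to double-stranded 36-bp genomic probes on a high-density microarray, scored as Alexa488 fluorescence per spot via anti-RUNX1 antibody, median of four replicate spots.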
# RUNX1, sequence (Q01196 whole entry): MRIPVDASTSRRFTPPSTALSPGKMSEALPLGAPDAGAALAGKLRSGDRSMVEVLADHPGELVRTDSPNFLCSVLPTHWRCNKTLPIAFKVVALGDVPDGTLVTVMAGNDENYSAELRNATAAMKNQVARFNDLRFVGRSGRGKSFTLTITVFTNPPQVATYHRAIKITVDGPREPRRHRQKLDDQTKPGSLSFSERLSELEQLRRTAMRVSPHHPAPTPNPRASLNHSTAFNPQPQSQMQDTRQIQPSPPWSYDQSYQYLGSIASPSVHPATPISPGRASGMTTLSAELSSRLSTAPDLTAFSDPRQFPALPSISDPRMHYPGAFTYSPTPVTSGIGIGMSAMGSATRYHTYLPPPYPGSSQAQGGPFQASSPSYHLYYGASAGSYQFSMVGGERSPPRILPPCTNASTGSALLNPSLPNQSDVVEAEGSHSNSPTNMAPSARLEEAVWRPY
Sequence,ETS1 binding intensity (ETS1 [1]),RUNX1 binding intensity (RUNX1 [2]),ETS1 binding intensity (ETS1 [3]),RUNX1 binding intensity (RUNX1 [4])
TGGCAGCCACATCCTGCCTGTGGCTAGGTCAACCCA,1220,794,1290,3730
TCCTCCCACGGGAAGTGCCGTAGGACCGCAGCCCGA,870,812,1170,1020
ATAGAAACTACAGGAAATACTGTGGTCAGGTTTTGA,2770,822,9500,1380
CTCTTCCGCTCAGTCATCCTCAGAGGTGGTAAGACT,496,1080,387,2080
AGAACCACTTCCTCTCAGTAAACCACAGAGACTGTA,592,1790,1310,5880
CTTAGTGGGGCAGGATGTGGTCAGGGAAGCTGATCT,4440,836,29900,7670
TGGAGTGGAGGAAGTGGTGTTACCACAGCTCAGAGG,1050,726,2680,1230
ATGGCGGAGCGGAAGTCCCAGCCACAACGCGAAAAG,3810,782,5670,1370
TGTTCAGGAACAGGAAATGAAACCCCGCAGCTTTGA,8520,748,11300,1150
CCTCAAAACCCGGAAACGCCTTGCGGGGCAGTGTGG,3330,789,4480,1400
GCGGAGGCGGAAGTCGTGCTGCTGCTGACCACGGCT,2560,741,3170,1370
CTGGGGAGGAAGCCTGAGGTGTGTGGTTTTGTTAAC,374,1040,811,983
ACCCTTCCTGGAGCATTGTCGCAGCAACCACAACAG,457,918,975,1200
TCTGCCGCCAGCCCATCCGCGACCGCATCCAGATCT,346,1250,653,1210
CTACCCTCCCTCTTCCTGTGGTTTCTCAAACATGTC,729,2470,937,5090
AGGCCCGGATACCCGCCCCCAAAACCGCGTCCACAA,523,1040,1050,1090
TATTCATGACATCCTGTCGGGCTTGTGGGCTGCGTA,1020,704,1590,1430
ACCACGAGCCCAGGATGCGGTTTATGCGCTGTCGGG,699,2660,2890,4230
GCTTCTGAGGAAGTGCGTTTTGTGGGTAGGTGGAGT,706,792,1410,878
GTCCTCTTCCTGTCCCCCAGGTGGGCATGTGGTTTG,519,988,751,1790

Sequence,ETS1 binding intensity (ETS1 [1]),RUNX1 binding intensity (RUNX1 [2]),ETS1 binding intensity (ETS1 [3]),RUNX1 binding intensity (RUNX1 [4])
CTTTAAGGAGGCGGAAAAGTTAACCGCGATGGGCAG,533,996,1430,1050
CTCTTCAGCAGGAAATGATGTGGTAAAACAGGGTTA,3000,856,10100,1390
TCTGTTCTTCCTTTTCCTGTGCGGTGTGCCCCAAAC,628,1530,722,2810
CTGCTGCTTTTAGGATGTGGTTTTATTATTGTCGGG,670,1020,4960,1340
CACCGACCGGAAGGGCCCCAAGGATCCCCGCAGCAG,2130,831,2710,1380
TGTGCTGACTACAGGATGCTGTGGTTAGTCAGGTTG,1690,809,13800,1720
GCGGCGAACCGGACGCCCCAACCACCCGCCCCCCAC,1710,987,1470,1060
AACTGCCTGGTGGCCGGAAACCGCTGGAGGGAGGGC,4740,793,10100,1130
AACCTGCAGACTTCCTGCCATGTGACCACAGGGTCT,901,915,3140,2160
AGGCCCACCTGCTGCGGATGTGGTCTCTGTGTGTGC,2340,774,6240,1340
ATACCGGCGCATCCGGATTTTGAAGCCGCAGTGGAC,728,673,774,1200
CAGCCGACTTCCGGGGTGGGGCTTGCTGCCGCAGAG,1760,774,1780,1730
AAAGACAGGATGTGGGGGAGTGAGCCACAAGGGCCC,1160,752,1720,2080
CACCTCCTACTTCCCCCCGCTGATAACCACCAACCC,1700,2990,1790,2830
TTCACAACACAGGATGTGCGGTATTATACGGCAAAG,5120,898,11200,2390
AATCCAACACTTCCTCCTCCACCGCAGAAAGGCAAC,518,1490,966,2670
ACCATAAGGACCGGAAGCAGAGACCACACTGGTGCT,7910,831,12600,1440
TTTATCATGAATGCAGGATGTGGGCAAACTCATGAC,2860,814,5910,1140
GTCGTCCCGGAAACCGGGATGCGGTTATCAGAGCGA,1860,1000,7110,3180
TTCAGAAAAAAAGGAAGTGGTAAATTCTTGCTGATT,1890,775,3620,1500
